An excerpt weighted towards active compounds, which were near 2.4% of everything screened.
HepG2 viability: qHTS for Inhibitors of TGF-b: Cytotox Counterscreen. Potency, µM (highest dose often 46.1 µM), usual class: cytotoxic. 0.76% of 410,000 active. HepG2 CAGA-GFP viability, ATP luminescence, 18 h
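HepG2 CAGA-GFP cells (1000/well, DMEM with 1% FBS) received compound, then TGF-beta at 500 pg/mL final, and were incubated 18 hours at 37 degrees C. Viability was read by CellTiter-Glo luminescence. Media-only wells were set as complete cell-killing and DMSO as no toxicity.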
Apoferritin bind: qHTS Assay for Identification of Novel General Anesthetics. Potency, µM (series often up to 77.5 µM), most hits filed as inhibitors. apoferritin/1-aminoanthracene competitive binding, fluorescence. Ferritin light chain (Equus caballus), P02791. AID 485281, 2010. 0.074% of 350,000 active; also: nearly all actives have a fitted effect of over 20% in size
Target sequence (P02791 2-175 limits assumed): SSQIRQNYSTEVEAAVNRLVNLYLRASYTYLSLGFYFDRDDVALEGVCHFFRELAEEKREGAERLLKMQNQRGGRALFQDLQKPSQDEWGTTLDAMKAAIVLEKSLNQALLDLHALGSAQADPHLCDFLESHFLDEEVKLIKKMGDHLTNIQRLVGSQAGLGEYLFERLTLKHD
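10 uM apoferritin + 50% sat. 1-AMA, PBS; cpd 10 min RT; Ex380/Em535 endpoint; normalized to free probe vs complex; 4-param Hill fit; propofol titration as pos. ctrl.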
ATXN2 expr inh: Primary qHTS for Inhibitors of ATXN expression. HEK-293 ATXN2-luciferase reporter, luminescence, 24 h. Potency, µM (doses to about 57 µM), actives largely listed as inhibitors. 0.72% of 360,000 active. AID 1745845, 2022; also: nearly all actives have a fitted effect of over 55% in size
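qHTS (up to 57 uM final) was run with 24 h compound exposure of reporter cells at 37 °C. Each well was multiplexed: SteadyGlo luminescence measured ATXN2-luciferase expression after a fluorogenic Gly-Phe-AFC viability readout (25 uM final).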
TGFb inhibitor: qHTS for Inhibitors of TGF-b. 1.2% of 410,000 active. Potency, µM (titrated, usually from 46.1 µM), actives largely listed as inhibitors. HepG2 CAGA-GFP TGF-b/SMAD3 reporter, GFP fluorescence, 18 h; TGF-beta stimulated, 500 pg/mL final; also: nearly all actives have a fitted effect of over 65% in size
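Inhibition was scored as loss of TGF-beta-induced (500 pg/mL final, 18 hours, 37 degrees C) GFP in HEPG2 cells carrying a CAGA-GFP reporter, in DMEM with 1% FBS. Well GFP was summed per cell; Activity was normalised to unstimulated and stimulated DMSO wells, then concentration-response fitting.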
ATXN viability: Viability Counterscreen for Primary qHTS for Inhibitors of ATXN expression; AID 651635, 2014; Potency, µM (top dose mostly 56.7 µM), most hits filed as cytotoxic; 0.49% of 400,000 active; S2 cells (HEK-293 line with an ATXN2-luciferase reporter) viability, CellTiter-Fluor protease fluorescence, 24 h; also: nearly all actives have a fitted effect of over 40% in size
Hits are given with their value; i = inactive; ? = inconclusive; nt = no result shown; [ ] = remark or other dose. Calls follow the shape of the dose curve; as a rule, active = well fitted curve in the direction sought with a large enough effect; inconclusive = small, poorly fitted or top-dose-only effect, or another doubt; inactive = no such curve, though single readings can be large; an effect the other way counts as inactive or inconclusive.

SMILES	HepG2 viability	Apoferritin bind	ATXN2 expr inh	TGFb inhibitor	ATXN viability
O=C(NNc1ccccc1Br)C(O)(c1cccc(C(F)(F)F)c1)c1cccc(C(F)(F)F)c1	i	i	?	7.9µM	nt
CCn1cc(C(=O)NCc2ccccc2)c(=O)c2cc(F)c(N3CCN(C(=O)c4ccco4)CC3)cc21	i	i	?	20µM	i
COc1cc(C(=O)OC(COCCC(C)C)CN2CCOCC2)cc(OC)c1OC (stereo not drawn)	nt	nt	i	nt	i
CO[C@H]1COC(=O)CCC[C@H](C)[C@@H](OC)COC(=O)C/C=C\[C@@H]1C	nt	i[15.3 µM]	nt	nt	nt
O=C(CCc1nc2ccccc2s1)N1CCOc2ccc(CN3CCc4sccc4C3)cc2C1	nt	nt	nt	nt	i
O=C1CCC2S/C(=C/Nc3ccc(C(F)(F)F)cc3)C(=O)N12 (stereo not drawn)	i	i	2.82µM	i	i
O=C(Nc1ccc(OC(F)F)cc1)c1ncc(Cl)c(Cl)c1Cl	i	i	nt	i	i
c1ccc(C[C@H]2CNCCN2CCc2cccc3ccccc23)cc1	i	nt	?	?	?
CC(=O)N(C)C1(c2ccccc2)CCN(CCC[C@]2(c3ccc(Cl)c(Cl)c3)CCCN(C(=O)c3ccccc3)C2)CC1	nt	nt	22µM	nt	nt
O=S(=O)(c1ccc2ccccc2c1)N1CCN(C2CCN(Cc3ccccc3)CC2)CC1	i	i	i	i	i
O=C(Cn1c(SCC(=O)Nc2ccc(F)cc2)nc2ccccc21)NCc1ccc(Cl)cc1	i	i	i	13µM	?
COc1cccc(/C=C/C2=CC(C)(C)NC(=S)N2)c1	13µM	i	i	i	i
CC(=O)[C@@]1(O)Cc2c(O)c3c(c(O)c2[C@H](O[C@H]2C[C@H](N)[C@H](O)[C@H](C)O2)C1)C(=O)c1ccccc1C3=O	i	nt	i	i	?
Oc1cc(NCCN2CCOCC2)cc2cccnc12	i	nt	32µM	?	?
CC1(C)OC(=O)CC1C(=O)NCc1ccccc1 (stereo not drawn)	i	i	i	i	i
O=C(NC(NC(=S)Nc1cc(Cl)ccc1Cl)C(Cl)(Cl)Cl)c1ccco1 (stereo not drawn)	i	?	?	16µM	i
CC(C)CCN1C(=O)c2ccc(C(=O)Nc3c[nH]c(=O)[nH]c3=O)cc2C1=O	i	i	i	i	i
C#CCN(C[C@@H]1[C@@H](OC(=O)NCc2ccco2)[C@@H](OC(=O)NCc2ccco2)Cn2c(=O)n(CCCCCC)c(=O)n21)S(=O)(=O)c1ccc(C)cc1	i	nt	i	?	i
CC1(C)CC(=O)C=C(C#CC2(O)CCCCC2)C1	10µM	nt	?	?	16µM
CCn1c(SCC(=O)N/N=C/c2ccc(OC)c(OC)c2)nc2ccccc21	i	i	i	i	i
CCCc1sc(N/N=C/c2ccccn2)nc1-c1ccc(F)cc1	i	i	4µM	11µM	16µM
CN(C)CCNC(=O)c1ccccc1	i	i	i	i	i
Cc1ccc(NC(=O)C(Cc2c[nH]c3ccccc23)NC(=O)OC(C)(C)C)c(C)c1 (stereo not drawn)	i	?	?	i	?
O=C(NCC(c1ccco1)N1CCc2ccccc21)C(=O)Nc1ccccc1F (stereo not drawn)	i	nt	i	?	i
Cc1ccc(C)c(CN2C[C@H](Sc3nc4ccccc4[nH]3)C[C@H]2C(=O)N2CCCN(C)CC2)c1	nt	nt	nt	nt	i
SMILES	HepG2 viability	Apoferritin bind	ATXN2 expr inh	TGFb inhibitor	ATXN viability
COc1ccc(CNC(=O)C2CCCN(S(=O)(=O)N(C)c3ccc(F)cc3)C2)cc1OC (stereo not drawn)	i	i	nt	?	nt
CC1(C)CC(=O)C(CC(=O)c2ccccc2)=C(NN=C(N)N)C1	i	nt	nt	?	?
C=CCC[C@@H](Cc1ccc(F)cc1)C(=O)OC[C@@H](Cc1c[nH]c2ccccc12)NC(=O)[C@H](CC=C)CC(=O)N[C@H](CO)Cc1ccccc1	i	nt	?	?	25µM
CCN1C[C@@H]2[C@@H]3C(=O)N(Cc4ccccc4)C(=O)[C@@H]3[C@](Cc3ccccc3)(C1=O)N2C(=O)c1ccc(C(C)(C)C)cc1	i	nt	?	i	32µM
CC(=NNc1nc2ccccc2s1)c1ccncn1	i	nt	?	?	nt
Cc1ccccc1Nc1sc(C(=O)c2ccccc2)c(N)c1C(=O)NCc1ccc(Cl)cc1	i	i	?	?	?
C=Cc1ccc(COc2ccc3oc(-c4ccccc4)c(C(=O)OCC)c3c2)cc1	i	i	i	i	i
CCOC(=O)c1[nH]c2ccc(OC)cc2c1NC(=S)N1CCN(c2cccc(C)c2C)CC1	10µM	i	i	18µM	i
Cc1ccc(-n2c(SCc3ccccc3F)nc3[nH]ncc3c2=O)cc1Cl	i	i	?	?	35µM
CSc1cccc(-c2nnc(NC(=O)c3ccc4c(c3)OCCO4)o2)c1	i	i	nt	i	nt
O=C(Nc1nc(-c2ccc(F)c(F)c2)cs1)Nc1ccc(F)cc1F	i	i	5µM	i	?
O=C(O)CN1C(=O)/C(=C/c2ccccc2Br)Oc2ccccc21	i	i	i	i	i
CCn1cc(C(=O)N2CCN(c3cccc(Cl)c3)CC2)c(=O)c2cc(S(=O)(=O)N3CCC(C)CC3)ccc21	i	?	?	13µM	?
O=C1c2ccccc2C(=O)c2c(NCc3cccnc3)cccc21	i	i	i	i	i

Source: PubChem
